# Reference: PubChem BioAssay AID1851 (National Center for Advancing Translational Sciences (NCATS), 2009)
# Where “and” joins values, the source holds several entries; their conditions need not be identical. Equal entries are not always repeated. The campaign covered roughly 16,000 compounds. About 5,700 (36%) were called active. About 24% were inconclusive and are not listed. The list shows a part of the results. Values without a mark were called inactive. Calls come from the whole dose curve; as a rule, active = well fitted curve in the direction sought with a large enough effect; inconclusive = small, poorly fitted or top-dose-only effect, or effect the other way; inactive = no such curve, though single readings can be large or run the other way. Peptide text beside a SMILES is read from it. * marks the point of attachment. PhAc = O=C(Cc1ccccc1)*; OBn = c1ccc(CO*)cc1
# Biological target: Cytochrome P450 1A2 (Homo sapiens) (UniProt P05177)
# Sequence (P05177 whole entry, looked up): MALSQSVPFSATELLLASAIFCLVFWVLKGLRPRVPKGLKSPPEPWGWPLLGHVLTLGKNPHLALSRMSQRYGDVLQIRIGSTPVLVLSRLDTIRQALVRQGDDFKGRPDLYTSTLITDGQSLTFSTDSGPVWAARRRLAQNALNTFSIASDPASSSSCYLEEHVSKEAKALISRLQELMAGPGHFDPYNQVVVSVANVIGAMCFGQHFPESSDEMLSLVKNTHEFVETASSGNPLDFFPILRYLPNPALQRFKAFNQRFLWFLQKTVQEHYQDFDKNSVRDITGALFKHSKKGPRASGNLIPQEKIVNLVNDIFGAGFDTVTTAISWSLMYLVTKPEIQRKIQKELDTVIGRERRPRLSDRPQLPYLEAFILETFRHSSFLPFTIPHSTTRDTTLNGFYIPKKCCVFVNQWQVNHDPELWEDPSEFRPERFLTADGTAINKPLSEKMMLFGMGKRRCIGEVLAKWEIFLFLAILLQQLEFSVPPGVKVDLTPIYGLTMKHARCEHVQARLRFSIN
# Test: Cytochrome panel assay with activity outcomes
# Conditions: recombinant CYP, pro-luciferin dealkylation, luminescence, p450-cyp1a2; series mostly up to 57.1 µM; activity, negative = inhibition: at the top concentration
# % is set by controls: 0 for no effect and ±100 for the full control effect.
SMILES,"activity, negative = inhibition",AC50
COCCOC(=O)C1=C(C)NC(=O)N(C(C)=O)C1c1ccc(Cl)cc1 (stereo unspecified),-20.4%,
CCCOc1ccccc1-c1nc2n[nH]nc2c(=O)[nH]1,,3980 nM (active)
Cc1ccc(/C=N/n2c(-c3cccs3)n[nH]c2=S)cc1,,282 nM (active)
CSc1nc(N)nc(SCC(=O)Nc2ccc(Cl)cc2)c1C#N,,891 nM (active)
CC(C)c1ccc2c(c1)C(c1ccc(N3CCOCC3)cc1)=NNC(c1cccs1)=N2,,3160 nM (active)
O=C(Cc1cccs1)N/N=C/C(Br)=C/c1ccccc1,,5010 nM (active)
Cc1cccc(N(CC(=O)NCCSCc2ccco2)S(=O)(=O)c2ccccc2)c1,-3.73%,
Nc1nc(=S)[nH]c2c1C1(CCCC1)Cc1ccccc1-2,,891 nM (active)
Cc1ccccc1-n1cnc2cc(NCc3cccs3)ccc21,,5620 nM (active)
CCN(CC)CC#CCOC(=O)[C@@](O)(c1ccccc1)C1CCCCC1,,3980 nM (active)
COc1cccc(-c2cc(C(F)(F)F)n3ncc(S(=O)(=O)c4ccccc4)c3n2)c1,-19.7%,
COc1ccc(/C(O)=C(\C#N)c2nc3ccccc3n2C)cc1OC,,5010 nM (active)
Nc1nc2c(c(=O)[nH]1)CN(c1ccc(S(N)(=O)=O)cc1)CN2,8.8% [at 2.29 µM],
COc1cc(OC)c(C#N)c(S(=O)(=O)Cc2ccccc2)c1,,15800 nM (active)
CCOCCCn1cnc2c([nH]c3cc(OC)ccc32)c1=O,,2000 nM (active)
COc1cccc(/C=N/n2nnc3c(cnn3-c3ccccc3)c2=O)c1,-27.9%,
Clc1ccc(CSc2nccn2Cc2ccccc2)cc1,,25100 nM (active)
COc1ccc(CNC(=O)C2CSC(=O)C2)cc1 (stereo unspecified),-0.484%,
O=C(CNC(=O)Cc1ccccc1)NCC(=O)OCc1ccccc1 (PhAc-Gly-Gly-OBn),-4.78%,
NC(N)=Nc1nc2ccc([N+](=O)[O-])cc2[nH]1,,3160 nM (active)
O=C(O)c1cccnc1SCC(=O)N1CCCCCC1,-7.56%,

SMILES,"activity, negative = inhibition",AC50
COC(=O)/C(=C\C(=O)c1ccccc1)Nc1cccc(C(F)(F)F)c1,,2240 nM (active)
CNC(=O)c1ccc(-c2sc3nc(N4CCOCC4)c4c(c3c2N)CC(C)(C)OC4)o1,1.36%,
O=C(O)CSSCC(=O)O,-2.44% [at 11.4 µM],
CN1CCN(c2cc(-c3ccc(N(C)C)cc3)ncn2)CC1,,2510 nM (active)
COCn1c2ccccc2c2nnc(C(C)=O)nc21,-3.08% [at 11.4 µM] and -1.56% [at 11.4 µM],
COc1ccc(-c2nc3cnc(N(C)C)nc3n(C[C@H]3CCCO3)c2=O)cc1,,3160 nM (active)
N#Cc1c(-c2ccccc2)ccnc1Oc1ccccc1,,1120 nM (active)
CC(C)(C)c1[nH]nc2c1C(c1ccc(OC(=O)c3ccco3)cc1)C(C#N)=C(N)O2 (stereo unspecified),,31600 nM (active)
COc1ccc(N2C(N)=NC(N)=NC2(C)C)cc1,10.4%,
Cc1cc(-c2ccccc2)[nH]c(=O)c1S(=O)(=O)c1ccc(Cl)cc1,-18.9%,
CC(C)(C)NC(=O)CN(Cc1cccs1)C(=O)CCC(=O)Nc1nccs1,-15.8%,
CCc1ccc(N(C(=O)c2csnn2)C(C(=O)NCc2ccccc2)c2ccco2)cc1 (stereo unspecified),-15.1%,
CCOc1cccc(/C(O)=C2/C(=O)C(=O)N(Cc3cccnc3)C2c2ccco2)c1 (stereo unspecified),-3.35%,
O=c1nc2ccccc2c2n1CC(CN1CCN(c3cccc(Cl)c3)CC1)N2 (stereo unspecified),-26.7%,
O=C1NCCc2c1[nH]c1ccccc21,,2820 nM (active)
O=C(c1ccccc1NS(=O)(=O)c1cccc([N+](=O)[O-])c1)N1CCOCC1,-7.04%,
CCOC(=O)c1cc(NC(=O)c2ccc(OC)cc2)c(=O)oc1-c1ccccc1,-26.2%,
COc1ncc2nc(-c3cn(C)c4ccccc34)c(=O)n(CCC#N)c2n1,,5010 nM (active)
CC(=O)C=NCC(=O)O,0.0576% [at 11.4 µM],
CCOC(=O)c1ccc(N2C(=O)CC(Nc3ccc(CCO)cc3)C2=O)cc1 (stereo unspecified),6.03%,
CC[C@H](C(=O)c1cccs1)C(O)(C(F)(F)F)C(F)(F)F,-17.5% [at 2.29 µM],

SMILES,"activity, negative = inhibition",AC50
C/C(CCC(=O)OC[C@@H]1O[C@H](C#Cc2ccccc2)C=C[C@@H]1Oc1ccc(C)cc1)=N/OC[C@@H](O)COCc1ccco1,-4.08% [at 11.4 µM],
Cc1ccc(OC(=O)c2cccc(C(=O)Oc3ccc(C)cc3)n2)cc1,13.2%,
COc1ccccc1-c1cc(Nc2ccn[nH]2)ncn1,,631 nM (active)
CCN1CCN(c2nc(C)c3c(n2)CCCC3=O)CC1,,2240 nM (active)
O=S(=O)(O)c1nc2ccccc2n1Cc1ccccc1,-14.6%,
Cc1cccc(NC(=O)CSc2nc3ccccc3c3nc(CCc4c(C)n[nH]c4C)nn23)c1,-12.8%,
COc1ccc(-c2cc(C(=O)Nc3cnn(Cc4ccccc4C)c3)no2)cc1OC,-15.7%,
C=CCn1c(C)cc(C(=O)CN2C(=O)c3ccccc3C2=O)c1C,0.647%,
C[C@@]1(C(NC(=O)c2ccc(-c3ccccc3)cc2)c2ccc(Cl)cc2)C[C@H]1C1CCCCC1 (stereo partly specified),-17.1%,
Nc1ccc(S(=O)(=O)Nc2nccs2)cc1,-1.59% [at 25.6 µM],
c1ccc2c(c1)ncn2-c1ncnc2sc3c(c12)CCCC3,,5620 nM (active)
O=C(O)CN1CCN(Cc2ccccc2)C1=O,-26.6%,
CC(=O)SC[C@@H](Cc1ccccc1)C(=O)NCC(=O)OCc1ccccc1,,2510 nM (active)
CC1(C)C(=O)N(CCN2CCC(C(=O)c3ccc(F)cc3)CC2)c2ccccc21,-12.4%,
Cc1cc(=O)[nH]c(-n2[nH]c3c(c2=O)CCCC3)n1,-21.9%,
CO[C@H]1COC(=O)C/C=C\[C@@H](C)COC(=O)[C@@H](C)NC(=O)C/C=C\[C@@H]1C,-10.1% [at 11.4 µM],
CCCN(CCC)CCCNS(=O)(=O)c1cc(Br)cc2c1N(C(C)=O)CC2,-17.8%,
COCCn1c(=O)c(-c2cccs2)nc2cncnc21,,3160 nM (active)
O=C1CC(c2ccccc2)Cc2nc(N3CCc4ccccc4C3)ncc21 (stereo unspecified),,3550 nM (active)
